# Test results published in PubChem BioAssay (Tox21).
# Values without a mark were called inactive. Results filed as inconclusive are left out. A call without a number means that no potency is given here. Activity calls are given as the source filed them. Unless noted, the call rests on the fitted dose curve; in most records, active means well fitted curve in the direction sought with a large enough effect in the repeat runs; inconclusive means weak or mixed curves; inactive means no such curve, though single readings can be large; an effect the other way counts as inactive or inconclusive.
# Experiments:
# [1] = qHTS assay to identify small molecule agonists of the hypoxia (HIF-1) signaling pathway - cell viability counter screen (AID 1224844; calls by dose curve; further: nearly all actives have a fitted effect of over 50% in size; further: potency means the concentration at half of the fitted maximal effect)
# Outline: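 Multiplexed with the HRE beta-lactamase assay, this viability read used CellTiter-Glo luminescence (30 min, RT) on HRE-bla ME-180 cells treated 17 hrs with compounds in 0.5% dialyzed FBS medium.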
# [2] = qHTS assay to identify small molecule agonists of H2AX (AID 1224845; active means well fitted activation curve with a large enough effect in the signal ratio in the repeat runs, not every such curve was filed as active; the % refers to the signal ratio)
# Outline: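 Phospho-H2AX Ser139 measured by HTRF (ex 320 nm; em 665 and 620 nm) after 24 hr antibody incubation. Compounds, 15 concentrations, 0.76% DMSO, were applied to CHO-K1 cells for 3hr at 37C before lysis.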
# [3] = qHTS assay to identify small molecule agonists of the hypoxia (HIF-1) signaling pathway (AID 1224846; active means well fitted activation curve with a large enough effect in the signal ratio in the repeat runs, not every such curve was filed as active; the % refers to the signal ratio)
# Outline: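 Hypoxia-pathway activation was scored as increased beta-lactamase from an HRE-controlled reporter in ME-180 cells; plated at 2,000 cells per well with 0.5% dialyzed FBS, they were exposed 17 hrs to compounds and then given CCF4-AM.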
# [4] = qHTS assay to identify small molecule agonists of H2AX - cell viability counter screen (AID 1224847; calls by dose curve; further: top concentration of the series differs between compounds; nearly all actives have a fitted effect of over 30% in size)
# Outline: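 Cytotoxicity counter screen in wild-type CHO-K1 cells: a 3 hr compound treatment at 37C across 15 concentrations, followed by CellTiter-Glo luminescence to gauge viable cells.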
# [5] = qHTS assay to identify small molecule antagonists of the estrogen related receptor (ERR) signaling pathway from Tox21 library (AID 1224848); further: nearly all actives have a fitted effect of over 50% in size; further: potency means the concentration at half of the fitted maximal effect
# Outline: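 Reading was by luminescence 30 min after ONE-Glo addition. Before that, ERR cells at 2,000 per well had rested 6 h at 37 C/5% CO2 and then received pin-tooled compounds in DMSO for 18 h at 37 C.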
# [6] = qHTS assay to identify small molecule agonists of the estrogen related receptor (ERR) signaling pathway from Tox21 library (AID 1224849; calls by dose curve; further: nearly all actives have a fitted effect of over 15% in size); details: ERR reporter cell line, ONE-Glo luciferase, 18 h; at 92.4 µM (top of the series) unless noted
# Outline: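 Six hours post-seeding at 37 C/5% CO2, ERR cells receive DMSO-solubilised compounds; after 18 h at 37 C, ONE-Glo reagent is applied and luminescence recorded.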
# [7] = qHTS RealTime-Glo MT Cell Viability Assay in HepG2 cells - 24 hour (AID 1224867); further: nearly all actives have a fitted effect of over 50% in size
# Outline: (§1)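 HepG2 cells were seeded at 600 cells/well together with NanoLuc luciferase and a cell-permeant prosubstrate, preincubated 5 h at 37 C/5% CO2, then pin-dosed with compounds in DMSO. Nonlytic luminescence from viable cells was read at each time point.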
# [8] = qHTS RealTime-Glo MT Cell Viability Assay in HEK293 cells - 32 hour (AID 1224868); further: nearly all actives have a fitted effect of over 50% in size; further: potency means the concentration at half of the fitted maximal effect
# Outline: (§2)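 HEK293 cells were seeded at 600 cells/well together with NanoLuc luciferase and cell-permeant prosubstrate, preincubated 5 h at 37 C/5% CO2, then given compound in DMSO by pintool. Luminescence from viable-cell prosubstrate reduction was read repeatedly over 40 h.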
# [9] = A CellTox Green Cytotoxicity Assay to monitor cytotoxicity in HEK293 cells - 0 hour (AID 1224869); further: nearly all actives have a fitted effect of over 50% in size
# Outline: (§3)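 Seeding of HEK293 cells together with cytotoxicity dye preceded a 5 h incubation at 37 C/5% CO2. Test compounds in DMSO were then added and fluorescence monitored across 40 h.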
# [10] = qHTS RealTime-Glo MT Cell Viability Assay in HepG2 cells - 40 hour (AID 1224870); further: nearly all actives have a fitted effect of over 50% in size
# Outline: (§4)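 Real-time viability: cells seeded at 600 per well together with NanoLuc and cell-permeant prosubstrate, compounds added after 5 h incubation. Luminescence tracked at 0, 8, 16, 24, 32 and 40 h of exposure.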
# [11] = A CellTox Green Cytotoxicity Assay to monitor cytotoxicity in HEK293 cells - 40 hour (AID 1224871); further: nearly all actives have a fitted effect of over 45% in size
# Outline: as §3
# [12] = qHTS RealTime-Glo MT Cell Viability Assay in HEK293 cells - 16 hour (AID 1224872); further: nearly all actives have a fitted effect of over 50% in size; further: potency means the concentration at half of the fitted maximal effect
# Outline: as §2
# [13] = qHTS RealTime-Glo MT Cell Viability Assay in HepG2 cells - 8 hour (AID 1224873); further: nearly all actives have a fitted effect of over 55% in size
# Outline: as §4
# [14] = qHTS RealTime-Glo MT Cell Viability Assay in HEK293 cells - 40 hour (AID 1224874); details: RealTime-Glo luminescence; max response: active compounds read low; further: nearly all actives have a fitted effect of over 50% in size; further: potency means the concentration at half of the fitted maximal effect
# Outline: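 Tox21 screen in HEK293 using RealTime-Glo MT chemistry, with cells and reagent co-dispensed. Luminescence proportional to viable cell number was captured at intervals during 40 h compound exposure at 37 C.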
# [15] = A CellTox Green Cytotoxicity Assay to monitor cytotoxicity in HEK293 cells - 24 hour (AID 1224875); further: nearly all actives have a fitted effect of over 45% in size; further: potency means the concentration at half of the fitted maximal effect
# Outline: as §3
# [16] = A CellTox Green Cytotoxicity Assay to monitor cytotoxicity in HepG2 cells - 16 hour (AID 1224876); further: nearly all actives have a fitted effect of over 45% in size
# Outline: (§5)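 Nonlytic assay: viable cells exclude the dye, so fluorescence scales with cell death. HepG2 at 600 cells/well, compounds added after 5 h, signal read across 40 h.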
# [17] = qHTS RealTime-Glo MT Cell Viability Assay in HepG2 cells - 32 hour (AID 1224877); further: nearly all actives have a fitted effect of over 55% in size
# Outline: as §1
# [18] = A CellTox Green Cytotoxicity Assay to monitor cytotoxicity in HepG2 cells - 24 hour (AID 1224878); further: nearly all actives have a fitted effect of over 45% in size
# Outline: as §5
# [19] = A CellTox Green Cytotoxicity Assay to monitor cytotoxicity in HepG2 cells - 40 hour (AID 1224879); further: nearly all actives have a fitted effect of over 40% in size
# Outline: as §5
# [20] = biological target: Thyrotropin receptor (Homo sapiens) (UniProt P16473); test: qHTS assay to identify small molecule agonists of the thyroid stimulating hormone receptor (TSHR) signaling pathway (AID 1224843; calls by dose curve; further: nearly all actives have a fitted effect of over 45% in size)
# Outline: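 HEK293 cells stably bearing the thyrotropin receptor were plated at 800 cells/well and challenged with compound (30 min, RT). Accumulated cAMP was quantified via cAMP-d2 competing for cryptate-tagged antibody.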
# Sequence of Thyrotropin receptor (Homo sapiens) (P16473 whole entry, looked up): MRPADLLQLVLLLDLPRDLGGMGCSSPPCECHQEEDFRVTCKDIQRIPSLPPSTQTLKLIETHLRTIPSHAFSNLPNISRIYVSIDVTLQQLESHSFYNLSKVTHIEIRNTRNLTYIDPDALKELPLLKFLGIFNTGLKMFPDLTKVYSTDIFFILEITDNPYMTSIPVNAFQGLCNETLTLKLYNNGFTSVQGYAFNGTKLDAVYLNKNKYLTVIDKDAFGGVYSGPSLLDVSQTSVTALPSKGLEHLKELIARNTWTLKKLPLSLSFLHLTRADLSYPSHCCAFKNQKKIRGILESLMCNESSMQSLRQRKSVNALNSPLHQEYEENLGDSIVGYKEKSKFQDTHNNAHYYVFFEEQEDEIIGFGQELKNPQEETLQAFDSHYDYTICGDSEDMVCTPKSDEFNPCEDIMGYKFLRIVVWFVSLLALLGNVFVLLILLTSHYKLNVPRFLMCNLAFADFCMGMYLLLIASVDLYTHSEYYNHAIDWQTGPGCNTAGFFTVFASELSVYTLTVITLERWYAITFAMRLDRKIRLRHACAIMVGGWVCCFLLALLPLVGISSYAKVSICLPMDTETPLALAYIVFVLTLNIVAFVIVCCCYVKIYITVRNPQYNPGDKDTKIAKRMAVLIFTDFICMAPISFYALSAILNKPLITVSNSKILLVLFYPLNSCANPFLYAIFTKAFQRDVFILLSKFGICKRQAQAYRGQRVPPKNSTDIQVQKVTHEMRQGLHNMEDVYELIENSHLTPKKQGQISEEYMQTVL
compound,measurement,setting,value
CC(CO)(CO)C(=O)O,Potency,[1],inactive
same,Potency,[2],inactive
same,outcome,[3],inactive
same,Potency,[4],inactive
same,Potency,[5],inactive
same,"activity change, positive = activation",[6],-0.0649%
same,Potency,[7],inactive
same,Potency,[8],inactive
same,Potency,[9],inactive
same,Potency,[10],inactive
same,Potency,[11],inactive
same,Potency,[12],inactive
same,Potency,[13],inactive
same,max response,[14],0.0251%
same,Potency,[15],inactive
same,Potency,[16],inactive
same,Potency,[17],inactive
same,Potency,[18],inactive
same,Potency,[19],inactive
CCCCCCCC(=O)Oc1c(Br)cc(C#N)cc1Br,Potency,[20],inactive
same,Potency,[1],inactive
same,Potency,[5],48.4 µM (active)
same,"activity change, positive = activation",[6],-61.8%
same,Potency,[7],inactive
same,Potency,[8],38.8 µM (active)
same,Potency,[9],inactive
same,Potency,[10],inactive
same,Potency,[12],38.8 µM (active)
same,Potency,[13],inactive
same,Potency,[14],38.8 µM (active)
same,Potency,[15],inactive
same,Potency,[16],inactive
same,Potency,[17],inactive
same,Potency,[18],inactive
same,Potency,[19],inactive
CC1CCC(C(C)CS)CC1S (configuration not stated),Potency,[20],inactive
same,Potency,[1],54.9 µM (active)
same,Potency,[4],inactive
same,Potency,[5],inactive
same,"activity change, positive = activation",[6],4.8%
same,Potency,[7],inactive
same,Potency,[8],inactive
same,Potency,[9],inactive
same,Potency,[10],inactive
same,Potency,[12],inactive
same,Potency,[13],inactive
same,max response,[14],10.8%
same,Potency,[16],inactive
same,Potency,[17],inactive
same,Potency,[18],inactive
same,Potency,[19],inactive
CCCCCCCCCCCCCCCC(=O)OCC,Potency,[20],inactive
same,Potency,[1],inactive
same,Potency,[4],inactive
same,Potency,[7],inactive
same,Potency,[8],inactive
same,Potency,[9],inactive
same,Potency,[10],inactive
same,Potency,[11],inactive
same,Potency,[12],inactive
same,Potency,[13],inactive
same,max response,[14],0.513%
same,Potency,[15],inactive
same,Potency,[16],inactive
same,Potency,[17],inactive
same,Potency,[18],inactive
same,Potency,[19],inactive
CCCCCCCCCCCCCOS(=O)(=O)O,Potency,[20],inactive
same,Potency,[2],inactive
same,Potency,[4],inactive
same,Potency,[7],inactive
same,Potency,[8],inactive
same,Potency,[9],inactive
same,Potency,[10],inactive
same,Potency,[11],inactive
same,Potency,[12],inactive
same,Potency,[13],inactive
same,max response,[14],-4.56%
same,Potency,[15],24.5 µM (active)
same,Potency,[17],inactive
Nc1ccc(N=Nc2ccc(N)cc2)cc1,Potency,[20],inactive
same,outcome,[3],inactive
same,Potency,[4],inactive
same,Potency,[7],inactive
same,Potency,[8],inactive
same,Potency,[9],inactive
same,Potency,[10],inactive
same,Potency,[12],inactive
same,Potency,[13],inactive
same,max response,[14],-7.32%
same,Potency,[16],inactive
same,Potency,[17],inactive
CC/C=C\C/C=C\C/C=C\CCCCCCCC(=O)OCC,Potency,[20],inactive
same,outcome,[3],inactive
same,Potency,[4],inactive
same,"activity change, positive = activation",[6],-28.4%
same,Potency,[7],inactive
same,Potency,[8],inactive
same,Potency,[9],inactive
same,Potency,[10],inactive
same,Potency,[12],inactive
same,Potency,[13],inactive
same,max response,[14],-15.2%
same,Potency,[15],inactive
same,Potency,[16],inactive
same,Potency,[17],inactive
same,Potency,[18],inactive
same,Potency,[19],inactive
COC(=O)C1=C(C)NC(C)=C(C(=O)OC(C)(C)CN(C)CCC(c2ccccc2)c2ccccc2)C1c1cccc([N+](=O)[O-])c1 (configuration not stated),Potency,[20],inactive
same,Potency,[1],inactive
same,Potency,[4],inactive
same,Potency,[5],13.3 µM (active)
same,"activity change, positive = activation",[6],-45.4% [at 42.5 µM]
same,Potency,[8],inactive
same,Potency,[9],inactive
same,Potency,[11],inactive
same,Potency,[12],inactive
same,max response,[14],-18%
same,Potency,[15],inactive
same,Potency,[16],inactive
same,Potency,[18],inactive
same,Potency,[19],inactive
